These results are taken from PubChem BioAssay (NCI).

This experiment concerns HL-60(TB) leukemia. Nature of the experiment: NCI-60 one-dose screen, 48 h (100 = growth as untreated, 0 = no growth, -100 = all killed). The following applies: 10 µM unless noted.

About 83,000 compounds went through this panel and 20% of them were active in at least one assay; those are over-represented in the sample as a whole.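 Single-concentration screen, 48 h exposure, 96-well plates. Endpoint: percent growth. Below 10 = active.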 Values without a mark were called inactive.

For the compound `NC(=S)N/N=C(/C=C/c1cn(-c2ccccc2)nc1-c1ccc(Cl)cc1)c1cc2ccccc2oc1=O`, the growth was 43.9%. The figure for `O=S(=O)(NCCCNc1nccc(-c2[nH]c(-c3ccccc3)nc2-c2ccc(Cl)c(O)c2)n1)c1cccc(F)c1` is 35.6%; for `COc1ccc(C2CC(c3cccc(Nc4nc(Cl)nc5cc(OC)c(OC)cc45)c3)=Nc3c(N)nc(N)nc3N2)cc1` (centres undefined) it is 47.4%. `O=C(c1ccc(O)c(C(=O)N2Cc3ccc(OCCC[P+](c4ccccc4)(c4ccccc4)c4ccccc4)cc3C2)c1)N1Cc2cccc(F)c2C1`: the growth was 57.8%.
